This is a sample that favours compounds with a hit; in the whole collection about 10% have one here.
HP1b binding inh = blocks HP1-beta chromodomain binding to methylated histone tails; AlphaScreen HP1-beta / biotin-H3K9me3 peptide binding; Potency, µM (top dose mostly 114 µM), most hits filed as inhibitors; hit rate 0.56% among 390,000; AID 540317; also: nearly all actives have a fitted effect of over 70% in size
Target sequence (P83916 whole entry, looked up): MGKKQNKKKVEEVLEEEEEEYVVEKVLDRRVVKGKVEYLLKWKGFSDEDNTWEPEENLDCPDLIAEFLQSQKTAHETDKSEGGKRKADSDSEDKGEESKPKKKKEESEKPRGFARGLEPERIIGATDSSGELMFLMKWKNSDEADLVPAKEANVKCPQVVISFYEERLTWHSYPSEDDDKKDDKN
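Compound inhibition of the preformed complex between 50 nM HP1-beta and 50 nM biotinylated H3K9me3 peptide was read by AlphaScreen. Buffer was PBS pH 7.4 with 0.01% Tween-20. Incubations ran 30 min at room temperature, with 10 ug/mL donor/acceptor beads.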
JMJD2A Tudor = inhibitors of human JMJD2A Tudor domain; O75164; AlphaScreen JMJD2A-Tudor / H3K4me3 peptide binding; hit rate 4.4% among 390,000; Potency, µM (series often up to 114 µM), actives largely listed as inhibitors; also: nearly all actives have a fitted effect of over 50% in size
L3MBTL1 inh = blocks human L3MBTL1. Q9Y468. AlphaScreen L3MBTL1–H3K9me1 peptide binding. Potency, µM (doses to about 57.1 µM), usual class: inhibitors. hit rate 0.66% among 230,000; also: nearly all actives have a fitted effect of over 60% in size
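AlphaScreen assay: L3MBTL1 (50 nM final) was preincubated 30 min at room temperature with biotinylated H3(1-15)K9me1 peptide (75 nM final), then 30 min with library compounds; streptavidin donor and nickel chelate acceptor beads (10 ug/mL final) added, 30 min dark.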
BAZ2B inh = blocks human BAZ2B. Potency, µM (top dose mostly 114 µM), usual class: inhibitors. AID 504333. AlphaScreen BAZ2B-H3K14Ac peptide displacement. hit rate 4.4% among 360,000. Q9UIF8; also: nearly all actives have a fitted effect of over 60% in size
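Protein-peptide AlphaScreen: BAZ2B 50 nM, b-H3K14Ac 50 nM, 1x PBS pH 7.4 + 0.01% Tween-20. Preincubation 30 min RT; cpd 30 min RT (top 110 uM); beads 20 min RT, light-protected.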
G9a block = inhibitors of human histone lysine methyltransferase G9a; Q96KQ7; G9a H3K9 monomethylation, AlphaScreen, 2 h; Potency, µM (doses to about 102 µM), hits mostly inhibitors; hit rate 8.8% among 350,000; AID 504332; also: nearly all actives have a fitted effect of over 75% in size
Target sequence (Q96KQ7 913-1193 limits assumed): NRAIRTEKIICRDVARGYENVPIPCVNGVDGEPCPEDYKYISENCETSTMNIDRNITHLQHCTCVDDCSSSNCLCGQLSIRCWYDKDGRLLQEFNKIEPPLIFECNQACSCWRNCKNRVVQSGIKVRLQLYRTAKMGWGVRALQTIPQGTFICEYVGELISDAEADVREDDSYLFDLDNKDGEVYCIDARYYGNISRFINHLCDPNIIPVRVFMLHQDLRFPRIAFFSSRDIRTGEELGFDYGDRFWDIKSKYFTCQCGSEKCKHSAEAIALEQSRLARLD
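AlphaScreen detection with an anti-monomethyl H3K9 antibody quantified product after a 2 h room-temperature reaction containing 500 nM biotinylated H3K9 peptide, 20 µM SAM and 20 nM enzyme, which had been preincubated 15 min with compound.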
GLS inhibitor = inhibitors of human glutaminase (GLS); O94925; AID 624170; hit rate 0.21% among 410,000; Potency, µM (top dose mostly 45.5 µM), most hits filed as inhibitors; GLS enzymatic activity, qHTS titration
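Two-point fluorescence kinetic (t0, 30 min RT) for hKGA; glutamate detected via glutamate oxidase–HRP–Amplex Red. Substrate: 1 mM L-glutamine solution; buffer 45 mM KH2PO4, pH 8.2.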
Each line names hits and unclear results; the compound was inactive in the other large screens. Calls follow the shape of the dose curve; as a rule, active = well fitted curve in the direction sought with a large enough effect; inconclusive = small, poorly fitted or top-dose-only effect, or another doubt; inactive = no such curve, though single readings can be large; an effect the other way counts as inactive or inconclusive.

CC(=O)ON=C1C=CC(=C(C#N)c2ccccc2)C=C1	none (no result: HP1b binding inh, JMJD2A Tudor, L3MBTL1 inh, BAZ2B inh, G9a block)
COc1ccc(-n2cc(C(=O)N(CCN(C)C)Cc3ccccc3)c3ccccc3c2=O)cc1	JMJD2A Tudor inconclusive (no result: L3MBTL1 inh)
CN(C)c1cc2c(cc1NC(=O)c1ccccc1Cl)n(C)c(=O)n2C	BAZ2B inh 50µM (no result: L3MBTL1 inh)
CCOc1ccc(-c2cc(C(F)(F)F)c(C#N)c(SCC(=O)Nc3ccccc3)n2)cc1	none (no result: L3MBTL1 inh)
Cc1cccc(-n2ncc(C(=O)NCc3ccco3)c2C2CCN(C(=O)OC(C)(C)C)CC2)c1	JMJD2A Tudor inconclusive (no result: L3MBTL1 inh)
CC(NS(=O)(=O)c1ccccc1)C(c1cccs1)N1CCOCC1 (stereo unspecified)	none
C/C(=N\Nc1ccccn1)c1ccc(S(=O)(=O)NCc2ccco2)cc1	HP1b binding inh inconclusive, BAZ2B inh 50µM
COc1ccccc1-c1nnc(C2CCN(C(=O)c3cccc(C)c3)CC2)o1	none (no result: L3MBTL1 inh)
CCn1ccc(C(=O)NC2C(=O)N3C(C(=O)O)=C(C)CSC23)n1 (stereo unspecified)	BAZ2B inh inconclusive, G9a block 22µM
Nc1ccc(C(=O)Nc2ccc(Nc3ccncc3)cc2)cc1	none
COC(=O)c1ccc(NC(=S)N2CCN(C(=O)c3ccco3)CC2)cc1	G9a block 32µM (no result: L3MBTL1 inh)
CCN(CC)S(=O)(=O)c1cccc(-c2n[nH]c(=S)n2/N=C/c2ccc(OC)cc2)c1	JMJD2A Tudor inconclusive, G9a block inconclusive
Cc1sc2nc3ccc(NCc4ccco4)nn3c(=O)c2c1C	G9a block 17.8µM
COc1cc(/C=N\NC(=O)c2ccc(-c3ccccc3)cc2)cc(OC)c1OC(C)=O	none (no result: L3MBTL1 inh, G9a block)
CCOc1ccccc1NC(=O)Cn1cc(C(=O)c2ccc(Cl)cc2)c(=O)c2ccc(C)nc21	none (no result: L3MBTL1 inh)
Cc1noc(NS(=O)(=O)c2ccc(NC(=O)c3cnc4scc(C)n4c3=O)cc2)c1C	JMJD2A Tudor inconclusive, G9a block 50µM
CCOC(=O)c1ccc(NC(=O)CN2C(=O)CC(c3ccc(C)c(C)c3)=Nc3ccccc32)cc1	BAZ2B inh inconclusive (no result: L3MBTL1 inh)
CC(=O)c1cc(-c2ccc(F)cc2)n(CC(=O)NCc2cccs2)c1C	none
COc1ccc(CN(CC(=O)NC2CCCC2)C(=O)c2ccc(-c3ccccc3)[nH]2)cc1	JMJD2A Tudor inconclusive, L3MBTL1 inh inconclusive, BAZ2B inh 28µM, G9a block inconclusive
COc1ccc2[nH]c3c(c2c1)[C@@H]1CCN2C(=O)CCC[C@H](C3)[C@H]12	BAZ2B inh inconclusive, G9a block 32µM
COC(=O)CN1C(=O)[C@@H]2[C@H](C1=O)[C@@H]1CC(C(=O)OC)=C[C@@H](C(=O)OC)C3C1=C(C(=O)C31CCCCC1)[C@@H]2C (stereo partly specified)	none (no result: L3MBTL1 inh, BAZ2B inh, G9a block, GLS inhibitor)
Cc1ccc(/C=N/Nc2nncn2N)cc1	none (no result: L3MBTL1 inh)
BrC(=C\c1ccccc1)/C=N/n1cnnc1	none
COc1ccc(S(=O)(=O)n2c([N+](=O)[O-])cnc2C)cc1OC	JMJD2A Tudor inconclusive, BAZ2B inh 79.4µM, G9a block 56.2µM
Cc1ccccc1Cn1c(CN2CCC(C(=O)NCCN(C)C)CC2)cc2ccccc21	JMJD2A Tudor inconclusive, BAZ2B inh inconclusive, G9a block inconclusive (no result: L3MBTL1 inh)
CCCCc1c(O)nc(N2CCN(Cc3ccccc3)CC2)[nH]c1=O	G9a block 40µM
Cc1ccsc1-c1nc(-c2ccccc2)c(-c2ccccc2)[nH]1	none
Nc1ncnc2c1ncn2[C@@H]1O[C@H](COP(=O)(O)OP(=O)(O)OP(=O)(O)OP(=O)(O)OC[C@@H]2O[C@H](n3cnc4c(N)ncnc43)[C@@H](O)[C@@H]2O)[C@H](O)[C@H]1O	none (no result: HP1b binding inh, JMJD2A Tudor, L3MBTL1 inh, BAZ2B inh, GLS inhibitor)
O=C(Cc1ccccc1)NCCc1csc2nc(-c3ccc(Cl)cc3)nn12	none (no result: L3MBTL1 inh)
N=C1/C(=C\c2coc3ccc(O)cc3c2=O)C(=O)N=C2SC=CN12	L3MBTL1 inh inconclusive, BAZ2B inh inconclusive (no result: G9a block)
COc1ccc(NC(=O)c2cnn(-c3ccccc3)c2C)cc1	none
Cc1cc(C)nc(SCc2nc3nc(C)cc(C)n3c2Br)n1	G9a block 50.1µM
CCOC(=O)CCNC(C(=O)OCC)c1ccccc1 (stereo unspecified)	HP1b binding inh inconclusive, JMJD2A Tudor 35µM, BAZ2B inh inconclusive, G9a block inconclusive (no result: L3MBTL1 inh)
S=C(Nc1ccccc1)Nc1nc2ccccc2n1CCOc1ccc(Br)cc1	JMJD2A Tudor inconclusive, L3MBTL1 inh 6.3µM, BAZ2B inh 3.2µM, G9a block inconclusive
O=C1NC(c2ccccc2)C(C(=O)c2cccs2)=C1O (stereo unspecified)	JMJD2A Tudor 25µM, G9a block inconclusive (no result: L3MBTL1 inh)
O=C(CCSCc1ccccc1F)N1CCN(c2ccc(F)cc2)CC1	none (no result: L3MBTL1 inh)
CCCN(CCC)CC(O)CN(c1cc([N+](=O)[O-])ccc1OC)S(=O)(=O)c1ccccc1 (stereo unspecified)	G9a block 56µM
Cc1cc(/C=N/n2c(COc3ccccc3C)nc3ccccc3c2=O)c(O)c([N+](=O)[O-])c1	HP1b binding inh inconclusive, JMJD2A Tudor 25µM, L3MBTL1 inh inconclusive, BAZ2B inh inconclusive, G9a block inconclusive
CCC1(c2ccccc2)NC(=O)N(CC(=O)NNC(=O)c2ccc(F)cc2)C1=O (stereo unspecified)	G9a block 6.3µM
Cc1ccccc1-c1nc2scc(CCNC(=O)c3ccco3)n2n1	none (no result: L3MBTL1 inh)
O=c1cccccc1NCc1ccccc1	G9a block 10µM (no result: L3MBTL1 inh, GLS inhibitor)
CCCC(C(=O)O)N1C(=O)/C(=C2\C(=O)N(C)c3ccccc32)SC1=S (stereo unspecified)	JMJD2A Tudor inconclusive, BAZ2B inh 45µM, G9a block 20µM, GLS inhibitor inconclusive
Cc1nn(-c2ccccc2)c(-n2cccc2)c1C(=O)NCCc1ccc(Cl)cc1	none (no result: L3MBTL1 inh)
CC(=O)c1ccc(S(=O)(=O)Nc2cccc(-n3cnnn3)c2)cc1	JMJD2A Tudor inconclusive, BAZ2B inh 50µM, G9a block 40µM (no result: L3MBTL1 inh)
Cc1ccc(S(=O)(=O)N2CCN(c3nc(-c4ccncc4)nc4ccccc34)CC2)cc1	JMJD2A Tudor inconclusive (no result: L3MBTL1 inh, BAZ2B inh, G9a block, GLS inhibitor)
CCOC(=O)c1[nH]c(C)c(CCC(=O)Nc2ccc(Br)c(C)c2)c1C	none (no result: L3MBTL1 inh)
CC1CCN(CCOCCOc2ccccc2-c2ccccc2)CC1	HP1b binding inh inconclusive, JMJD2A Tudor 3.2µM, BAZ2B inh inconclusive, G9a block 28µM
COc1ccc(C(C[N+](=O)[O-])c2c(C)cc3ccccn23)c(OC)c1 (stereo unspecified)	G9a block 39.8µM, GLS inhibitor inconclusive (no result: L3MBTL1 inh)
CNC(=S)N(CCc1c(C)[nH]c2ccc(F)cc12)Cc1cccnc1	BAZ2B inh inconclusive (no result: L3MBTL1 inh)
COc1ccc(C)cc1Nc1n[n+](-c2ccccc2)c(-c2c(Cl)cccc2Cl)s1	HP1b binding inh inconclusive, JMJD2A Tudor 50µM, L3MBTL1 inh inconclusive, BAZ2B inh 16µM, G9a block 40µM
O=C(CSc1ccc2nc(-c3ccccc3)cn2n1)Nc1cccc(F)c1	none (no result: L3MBTL1 inh)
Cc1ccc2ncc3c(-c4ccc(F)cc4)nn(-c4cccc(F)c4)c3c2c1	none (no result: L3MBTL1 inh)

High-throughput results: PubChem BioAssay, National Center for Advancing Translational Sciences (NCATS)
